# Data as given in PubChem BioAssay (EPA / NIEHS).
# “And” between values parts separate entries of the source, which are not always exact repeats. Equal entries are not always repeated. Inconclusive results are not listed. Where a structure was tested more than once in an assay, its records may differ in their call. The source made the active and inactive calls. The calls were made as follows, unless noted: active = hit-call score of the fitted dose curve at least 0.9, where 1 is the maximum; inactive = score below 0.9.
# Columns and labels:
# [1] = read-out: Interleukin 6 (IL6), IL6 (gene 3569); assay: BSK_BT_xIL6: BioMAP Diversity Plus: BT Assay for Interleukin 6 (IL6) Biomarker Activity (AID 2284228); settings: primary human B cells with PBMC
# In short: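 Human B cell/PBMC co-culture; secreted IL-6 quantified by Luminex xMAP 24 h after chemical dosing, fitted relative to DMSO. Parallel PBMC viability by Alamar Blue after 1 h pretreatment, 20 ng/mL SEB and TSST-1, 90 h incubation.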
# [2] = read-out: Interleukin 17A (IL17A), IL17A (gene 3605); assay: BSK_BT_xIL17A: BioMAP Diversity Plus: BT Assay for Interleukin 17A (IL17A) Biomarker Activity (AID 2284229); settings: primary human B cells with PBMC
# In short: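 Co-culture of human B cells and PBMC, dosed for 24 h in 96-well format. Secreted IL-17A measured with Luminex xMAP; gain-direction fitting against DMSO as baseline.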
# [3] = read-out: Tumor necrosis factor (Homo sapiens) (UniProt P01375); assay: BSK_BT_xTNFa: BioMAP Diversity Plus: BT Assay for Tumor necrosis factor alpha (TNF-alpha) Biomarker Activity (AID 2284230); settings: primary human B cells with PBMC
# In short: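 Human primary co-culture of B cells and peripheral blood mononuclear cells; TNF-alpha in supernatant, 24 h post-dose, Luminex multiplex; DMSO = baseline.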
# [4] = read-out: Vascular cell adhesion molecule 1 (VCAM1), VCAM1 (gene 7412); assay: BSK_MyoF_VCAM1: BioMAP Diversity Plus: MyoF Assay for Vascular cell adhesion molecule 1 (VCAM1) Biomarker Activity (AID 2284231); settings: primary human lung fibroblasts
# In short: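 Primary human lung fibroblasts (BioMAP MyoF system) dosed with chemical, VCAM-1 measured by ELISA 24 hours later. Fitted in the positive direction against DMSO; parallel SRB staining assessed cytotoxicity.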
# [5] = TAMU_PeakParms_SingleDonor1434_QT: Texas A&M University (TAMU) 1.5-hr Human Induced Pluripotent Stem Cell (iPSC)-derived Cardiomyocytes Calcium (Ca+2) Flux Assay for Cardiotoxicity: QT (decay-rise ratio) (AID 2284235; active = hit-call score of the fitted dose curve at least 0.9, where 1 is the maximum)
# In short: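 Decay/rise ratio of calcium-flux fluorescence scored after 90 min exposure (37C) of donor 1434 iPSC cardiomyocytes to 0.2–100 uM (0.5% DMSO). Beat-cessation and severe-notch points removed; POD is EC05, a 5% rise over DMSO.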
# [6] = UKN4_HCS_LUHMES_cell_viability: Viability Assessment in the University of Konstanz (UKN) Leist Lab Neurite Outgrowth Assay in human LUHMES cells (UKN4) (AID 2284232)
# In short: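 Viability was read by high-content imaging of calcein-AM/H-33342-stained cells after 24 h toxicant exposure, staining included. Cells: human LUHMES on day 2 of dopaminergic differentiation, dosed shortly after attachment; DMSO baseline, bidirectional curve fitting.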
# [7] = UKN2_HCS_IMR90_cell_viability: Viability Assessment in the University of Konstanz (UKN) Leist Lab Neural Crest Cell Migration Assay in human induced IMR90 Pluripotent Stem Cells (UKN2) (AID 2284233);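 also: cells exposed to compound for 24 h after a 24 h migration phase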
# In short: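 Viability read as calcein-AM fluorescence by high-content imaging, Hoechst co-stain, 30 min. Human iPSC (IMR90) neural crest cells had migrated 24 h into stopper-defined gaps before 24 h chemical exposure. Fitted bidirectionally relative to DMSO.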
# [8] = TAMU_HCS_1.5hr_SingleDonor1434_Cytotoxicity: Cytotoxicity Assessment using High-content Screening (HCS) Fluorescent Imaging for the Texas A&M University (TAMU) 1.5-hr Human Induced Pluripotent Stem Cell (iPSC)-derived Cardiotoxicity Assay (AID 2284234; active = hit-call score of the fitted dose curve at least 0.9, where 1 is the maximum)
# In short: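 Nuclear counts from Hoechst 33342 imaging define cytotoxicity here, with EC10 (10% cell-count loss relative to DMSO) as point of departure. iPSC cardiomyocytes received 0.2-100 uM test chemical in 0.5% DMSO for 1.5 h at 37 C.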
# [9] = CCTE_Mundy_HCI_Cortical_NOG_NeuronCount: CCTE's Neurite Outgrowth Assay in rat cortical cells for Neuron Count, Mundy Lab (AID 2284236; active = hit-call score of the fitted dose curve at least 0.9, where 1 is the maximum;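 also: neurons counted by imaging betaIII-tubulin and Hoechst stained cortical cells; cells exposed to compound for about 48 hours before fixation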)
# In short: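 Read-out: neuron number by high-content imaging of betaIII-tubulin (Alexa Fluor-488) and Hoechst-labelled rat primary cortical cells.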
# [10] = CCTE_Mundy_HCI_Cortical_NOG_BPCount: CCTE's Neurite Outgrowth Assay in rat cortical cells for Branch Point Count, Mundy Lab (AID 2284237);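 also: branch points counted about two days after chemical exposure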
# Protocol: CCTE_Mundy_HCI_Cortical_NOG is a multiplexed, cell-based-readout assay that uses rat primary cortical cells with measurements taken at 50.33 hours after chemical dosing in a microplate: 96-well plate.CCTE_Mundy_HCI_Cortical_NOG_BPCount is one of four components of the CCTE_Mundy_HCI_Cortical_NOG assay. It measures neurite outgrowth related to the number of branch points using High Content Imaging of fluorescently labelled markers.[…] Using a type of morphology reporter, loss -of-signal activity can be used to understand developmental effects.
# Exposure starts 2 hours post-plating by adding 10 ul of the working solution to 90 ul of media in the wells for a 1/10 dilution. Forty-eight hours after chemical treatment cells are fixed by direct addition of 100 ul of warm (37C) Dulbecco's phosphate buffered saline (DPBS) fixative solution containing 8% paraformaldehyde, 8% sucrose, and 0.1% of 3 mg/ml Hoechst 33342 into each well. Primary antibodies are prepared by dilution in Immunocytochemical Staining Buffer (ISB), 10X Dulbecco's PBS, 0.1% Saponin, 5% Bovine Serum Albumin, 0.5% NaN3 (Sodium Azide) and betaIII-tubulin (rabbit anti-betaIII-tubulin, 1:800) followed by Alexa Fluor-488 secondary (1:500) to label neuronal cell bodies and neurites. A Cellomics ArrayScan VTi HCS Reader is used for automated image acquisition and analysis of neurite outgrowth.
# Sequence of Tumor necrosis factor (Homo sapiens) (P01375 whole entry, looked up): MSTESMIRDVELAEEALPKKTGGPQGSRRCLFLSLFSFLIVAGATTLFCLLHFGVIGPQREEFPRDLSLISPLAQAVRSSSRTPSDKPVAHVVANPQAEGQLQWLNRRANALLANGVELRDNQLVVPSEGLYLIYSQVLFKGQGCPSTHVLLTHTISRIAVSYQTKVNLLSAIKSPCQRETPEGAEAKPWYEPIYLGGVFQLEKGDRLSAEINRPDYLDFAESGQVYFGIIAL
smiles,measurement,setting,value
CCCCCCCCCCCCCC[N+](C)(C)C,AC50,[1],4.27 µM (active)
same,AC50,[2],1.48 µM (active)
same,AC50,[3],2.59 µM (active)
same,AC50,[4],3.84 µM (active)
OCCC(F)(F)C(F)(F)C(F)(F)C(F)(F)C(F)(F)C(F)(F)F,AC50,[1],49.1 µM (active)
same,outcome,[1],inactive
same,AC50,[2],43.1 µM (active)
same,outcome,[2],inactive
same,AC50,[3],41.4 µM (active)
same,outcome,[3],inactive
same,outcome,[4],inactive
c1ccc2c(c1)ccc1ccccc12,outcome,[5],inactive
NCC(F)(F)C(F)(F)C(F)(F)C(F)(F)C(F)(F)C(F)(F)C(F)(F)F,outcome,[1],inactive
same,outcome,[2],inactive
same,outcome,[3],inactive
same,outcome,[4],inactive
CC#C[C@]1(O)CC[C@H]2[C@@H]3CCC4=CC(=O)CCC4=C3[C@@H](c3ccc(N(C)C)cc3)C[C@@]21C,outcome,[6],inactive
same,AC50,[7],16.5 µM (active) and 8.62 µM (active)
same,outcome,[8],inactive
same,AC50,[9],69.2 µM (active) and 15 µM (active)
same,AC50,[10],26.2 µM (active) and 24.2 µM (active)
c1ccc2cc3c(ccc4ccccc43)cc2c1,outcome,[5],inactive
CN1CCC[C@H]1c1cccnc1,outcome,[6],inactive
same,outcome,[7],inactive
same,outcome,[9],inactive
C=C(C)C(=O)OCCC(F)(F)C(F)(F)C(F)(F)C(F)(F)C(F)(F)C(F)(F)F,outcome,[1],inactive
same,outcome,[2],inactive
same,outcome,[3],inactive
same,outcome,[4],inactive
c1ccc2c(c1)Cc1ccccc1-2,outcome,[5],inactive
C[C@@H]1C[C@H]2[C@@H]3CCC4=CC(=O)C=C[C@]4(C)[C@@]3(F)[C@@H](O)C[C@]2(C)[C@@]1(O)C(=O)COP(=O)(O)O,AC50,[1],863 nM (active) and 1.34 µM (active)
same,AC50,[2],0.1 µM (active)
same,AC50,[3],245 nM (active) and 100 nM (active)
same,outcome,[4],inactive
FC(F)(I)C(F)(F)C(F)(F)C(F)(F)C(F)(F)C(F)(F)I,AC50,[3],21.2 µM (active) [middle of 5 runs]
same,AC50,[4],5.28 µM (active) [middle of 5 runs]
OCCC(F)(F)C(F)(F)C(F)(F)C(F)(F)C(F)(F)C(F)(F)C(F)(F)C(F)(F)F,AC50,[1],53.1 µM (active) and 52.6 µM (active)
same,AC50,[2],44.1 µM (active) and 43.9 µM (active)
same,AC50,[3],45.5 µM (active) and 41.3 µM (active)
same,AC50,[4],13.4 µM (active) and 9.75 µM (active)
CC1=C(/C=C/C(C)=C/C=C/C(C)=C/C(=O)O)C(C)(C)CCC1,AC50,[6],48 µM (active)
same,outcome,[7],inactive
same,outcome,[9],inactive
